From PubChem BioAssay AID493200 (National Center for Advancing Translational Sciences (NCATS), 2011) come the findings set out here.

Results filed as inconclusive are left out. A call without a number means that no potency is given here. The source made the active and inactive calls. Calls follow the shape of the dose curve; as a rule, active = well fitted activation curve with a large enough effect; inconclusive = small, poorly fitted or top-dose-only effect; inactive = no such curve, though single readings can be large or run the other way.
Potency is read from the fitted curve at half-maximal effect.

The assay can be described thus: qHTS Assay for Rab9 Promoter Activators: Initial hit validation from the primary screen. The following applies: Huh7 Rab9 promoter luciferase reporter, 24 h; series mostly up to 46.1 µM. The source says:
NIH Chemical Genomics Center [NCGC] NIH Molecular Libraries Probe Production centers Network [MLPCN] MLPCN Grant: MH089537-01 Assay Submitter (PI): Yiannis A. Ioannou NCGC Assay Overview: Niemann Pick Type C (NPC) is a rare neurodegenerative lipidosis that is characterized by lipid storage in the endosomal/lysosomal system. Treatment modalities for this devastating disease are currently non-existent due to the severe obstacles associated with accessing the central nervous system with proteins or genes (Ioannou, 2000). We have developed a new paradigm, termed "Orphan Receptor Bypass Therapy" (ORByT), to address these disorders. This paradigm posits the existence of endogenous "suppressor" proteins whose expression can dramatically improve LSD pathogenesis. The goal is the identification/discovery of small chemical compounds that can modulate the expression of these proteins and provide a new treatment modality for these devastating disorders. One such protein whose overexpression reverses aspects of the NPC phenotype is Rab9. We have developed and optimized a cell based luciferase reporter assay in 1536 well format for the identification of up-regulators of the Rab9 promoter. This assay presents data on the validation of hits from the primary screen.
The Rab9 promoter is cloned in front of the luciferase reporter gene, therefore […] promoter activation results in luciferase expression. Frozen stock of the Rab9 promoter transfected Huh7 cells were obtained from the laboratory of Dr. Yiannis Ioannou (The Mount Sinai School of Medicine, New York, NY). Cells were propagated and maintained at NCGC in medium containing RPMI-1640 supplemented with 10% FBS, 2mM L-glutamine, and 50ug/ml penicillin/streptomycin. Cells were harvested in and plated for assays in OP-MEM I reduced-serum medium supplemented with 10% FBS. The Amplite luciferase reporter gene assay kit was purchased from ABD Bioquest and prepared/stored according to manufacturers recommendations. qHTS Assay Setup: 1.Dispensed 5ul of Huh7 cells stably expressing Rab9-luciferase at a density of 1500 cells per well 1536-well plates. 2.Incubate cells at 37C, 5% CO2, and 95% humidity for 2 hours. 3.Transferred 23nl per well of compound in DMSO solution. 4.Incubated at 37C, 5% CO2, and 95% humidity for 24 hours. 5.Dispensed 3ul per well of Amplite reagent(ABD Bioquest) per well. 6.Incubate at ambient for 10 minutes. 7.Read using the luminescence protocol on the ViewLux plate reader (Perkin Elmer).
A general note: qHTS replaces the single test concentration by a dilution series.
Consider `COCc1cc(C)nc(N/N=C/c2ccc(-c3ccc(Cl)cc3[N+](=O)[O-])o2)c1C#N`, for which the Potency entry is “inactive”.

Turning to `Cc1ccc2nc(Nc3ccc(Cl)cc3)c3nncn3c2c1`, the Potency result is “inactive”.

`O=C(O)C1=CC[C@@H](c2ccc(Cl)cc2)N(S(=O)(=O)c2ccc(Cl)cc2)[C@H]1c1ccccc1`: the Potency result is “inactive”.

For `COc1ccc(OC)c(S(=O)(=O)N2CCN3CCCC3C2)c1` (stereo not given), the Potency result was “inactive”.

As for `COc1ccc(NC(=S)NNC(=O)c2cccs2)cc1`, the Potency is 31.5 µM (active).

`CC(C)C1(CCNC(=O)c2cccs2)CCOC(C)(C)C1` (stereo not given): the Potency result is “inactive”.

With `CC1CC(C)CN(CC(=O)N2CCOCC2)C1` (stereo not given), the Potency result is “inactive”.

As for `O=C(N/N=C/c1ccc(-c2ccc(Br)cc2)o1)c1ccc2c(c1)OCO2`, the Potency result was “inactive”.

Take `Fc1ccc(-c2nc3nc4ccccc4nc3n2Cc2ccco2)cc1`: the Potency result is “inactive”.

As to `COc1ccccc1OCCCC(=O)NCc1ccco1`, the Potency result is “inactive”.

Take `Cc1nc(-c2ccc(S(=O)(=O)Oc3ccc(Cl)cc3Cl)s2)cs1`: the Potency result was “inactive”.

In the case of `Nc1c(N(CCO)C(=O)/C=C/c2ccco2)c(=O)[nH]c(=O)n1Cc1ccccc1`, the Potency result was “inactive”.

On to `Cc1cc(C)c2c(N)c(C(=O)Nc3ccc([N+](=O)[O-])cc3)sc2n1`, for which the Potency is 0.499 µM (active).

In the case of `Cc1ccc(N(O)C(=O)NCCCCNC(=O)N(O)c2ccc(C)cc2)cc1`, the Potency is 15.8 µM (active).

For the molecule `CC(=O)NC(CCCN1C(=O)c2ccccc2C1=O)c1nnn(C)n1` (stereo not given), the Potency entry was “inactive”.

For `COc1ccc(C(c2nnnn2CCc2ccccc2)N2CCN(C3CCCC3)CC2)cc1` (stereo not given), the Potency entry is “inactive”.

For `O=C(CSc1nnc(-c2ccccn2)o1)Nc1ccccc1F`, the Potency was 1.12 µM (active).

Consider `O=C(COc1ccccc1F)Nc1ccc(-c2nc3ccccc3s2)cc1`, for which the Potency is 0.223 µM (active).

As for `COc1ccc(S(=O)(=O)N2CCCC(C(=O)NCc3ccncc3)C2)cc1Cl` (stereo not given), the Potency entry is “inactive”.

As to `CC(C)(C)C(=O)N/C(N)=N/c1nc2ccccc2o1`, the Potency was 0.628 µM (active).

Consider `CCOCC(=O)Nc1c(C(=O)Nc2ccc3c(c2)OCCO3)oc2ccccc12`, for which the Potency is 0.628 µM (active).

For `Cc1ccc(NC(=O)c2cccc(N3C(=O)CCC3=O)c2)nc1`, the Potency result was “inactive”.

Regarding `COc1ccc(-c2csc(Nc3ncccn3)n2)cc1C`, the Potency is 0.281 µM (active).

For `COc1cccc(C2Nc3ccccc3NC3=C2C(=O)CC(C)(C)C3)c1` (stereo not given), the Potency result is “inactive”.

Turning to `COc1ccccc1CNC(=O)COc1ccc(C)cc1`, the Potency entry was “inactive”.

As for `Cc1ccc(S(=O)(=O)N2CCN(c3cnn(C)c(=O)c3Cl)CC2)cc1`, the Potency result is “inactive”.

With `CCN(C(=O)COC(=O)c1ccc(C=O)cc1)c1c(N)n(Cc2ccccc2)c(=O)[nH]c1=O`, the Potency result was “inactive”.

As to `O=C(/C=C/c1ccco1)NCC1OCCc2ccccc21` (stereo not given), the Potency entry is “inactive”.

For the molecule `N#C/C(=N\Nc1ccc(Cl)cc1)C(=N)N1CCCCC1`, the Potency was 0.223 µM (active).

With `CCCCc1cc(=O)oc2cc(OCC(=O)N3CCOCC3)ccc12`, the Potency result is “inactive”.

Consider `Cc1ccc(C(=O)NC2CCN(CC(=O)Nc3c(C)cc(C)cc3C)CC2)cc1`, for which the Potency result was “inactive”.

With `COc1ccc(-c2csc(N(CCCN(C)C)C(=O)c3ccccc3C)n2)cc1`, the Potency entry was “inactive”.

Regarding `Cc1nnc2n(c1=O)N=C(c1ccc(Cl)cc1)CS2`, the Potency is 0.888 µM (active).

Take `Cc1nc(-c2ccccn2)sc1C(=O)Nc1ccc(F)cc1F`: the Potency was 9.96 µM (active).

On to `O=C(O)CSc1nnc(-c2ccncc2)n1CCc1ccccc1`, for which the Potency result was “inactive”.

Regarding `CCOC(=O)c1ccccc1NC(=O)CSc1nnc(Cc2cccn2C)n1-c1ccc(F)cc1`, the Potency result is “inactive”.

In the case of `CC(=O)Nc1ccc(-c2csc(Nc3ncccn3)n2)cc1`, the Potency was 0.353 µM (active).

In the case of `O=C(CCCC(=O)N(CC(=O)NC1CCCCC1)c1cccc(F)c1)Nc1ccccn1`, the Potency result is “inactive”.

`O=C(NCCc1c[nH]c2ccccc12)C(=O)NCC(c1ccco1)N1CCN(c2ccccc2F)CC1` (stereo not given): the Potency result was “inactive”.

For the molecule `COc1ccccc1C(=O)Nc1nnc(SCC(=O)NC2CCCC2)s1`, the Potency is 0.888 µM (active).
